Results from the supplement of paper PMC11732987, “Enantioselective OTUD7B fragment discovery through chemoproteomics screening and high-throughput optimisation” (Communications Chemistry, 2025).

Key:
Test in all cases: log2 ratio of Biotin-Ahx-Ub-VS probe labelling (fragment/DMSO); higher = less target engagement (more negative = stronger competition), active = hit call of the paper (q ≤ 0.05, log2 ratio ≤ -1)
Settings in all cases: compound concentration: 200 uM; treatment time: 3 h
USP42 = target: T1, USP42 (UniProt Q9H9J4)
T1 sequence (whole entry): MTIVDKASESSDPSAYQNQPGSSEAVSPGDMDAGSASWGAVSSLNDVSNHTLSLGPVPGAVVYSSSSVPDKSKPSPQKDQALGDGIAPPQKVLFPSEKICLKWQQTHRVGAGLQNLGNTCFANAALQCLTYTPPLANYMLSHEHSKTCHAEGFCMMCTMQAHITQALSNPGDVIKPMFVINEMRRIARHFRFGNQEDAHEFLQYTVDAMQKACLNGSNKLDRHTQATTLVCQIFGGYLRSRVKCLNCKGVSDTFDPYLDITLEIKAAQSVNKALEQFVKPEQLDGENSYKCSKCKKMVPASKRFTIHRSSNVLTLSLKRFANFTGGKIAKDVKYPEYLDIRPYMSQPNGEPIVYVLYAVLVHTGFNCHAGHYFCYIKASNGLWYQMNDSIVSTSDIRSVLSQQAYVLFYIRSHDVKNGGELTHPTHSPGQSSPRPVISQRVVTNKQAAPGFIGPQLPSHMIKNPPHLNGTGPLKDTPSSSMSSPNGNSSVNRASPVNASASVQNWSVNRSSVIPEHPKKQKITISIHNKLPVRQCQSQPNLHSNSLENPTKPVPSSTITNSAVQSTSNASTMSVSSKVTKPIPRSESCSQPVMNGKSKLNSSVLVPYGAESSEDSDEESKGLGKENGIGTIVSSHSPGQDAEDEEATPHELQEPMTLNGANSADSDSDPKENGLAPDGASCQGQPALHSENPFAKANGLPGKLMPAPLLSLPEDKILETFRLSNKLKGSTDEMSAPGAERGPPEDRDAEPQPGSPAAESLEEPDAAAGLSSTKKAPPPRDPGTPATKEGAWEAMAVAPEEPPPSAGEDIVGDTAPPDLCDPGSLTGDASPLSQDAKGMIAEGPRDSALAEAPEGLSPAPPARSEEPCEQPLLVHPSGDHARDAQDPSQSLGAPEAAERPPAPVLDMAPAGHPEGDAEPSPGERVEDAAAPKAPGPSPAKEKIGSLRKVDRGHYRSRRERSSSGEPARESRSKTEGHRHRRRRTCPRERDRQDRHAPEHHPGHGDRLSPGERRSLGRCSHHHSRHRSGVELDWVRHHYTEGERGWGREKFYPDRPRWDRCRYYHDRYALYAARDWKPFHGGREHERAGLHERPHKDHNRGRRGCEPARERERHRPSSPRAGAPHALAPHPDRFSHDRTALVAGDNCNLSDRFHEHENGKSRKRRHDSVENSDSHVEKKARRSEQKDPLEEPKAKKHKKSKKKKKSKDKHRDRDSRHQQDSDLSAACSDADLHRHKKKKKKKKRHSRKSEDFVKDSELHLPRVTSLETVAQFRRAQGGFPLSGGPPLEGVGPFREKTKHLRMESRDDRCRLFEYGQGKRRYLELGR
In short: (§1)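 HEK293T lysate in Tris/CHAPS/IGEPAL buffer with protease inhibitors (495 µg per sample) was given fragment at 200 µM or vehicle for 3 h, in triplicate. It then received Biotin-Ahx-Ub-VS at 0.5 µM final for 1 h. Labelled DUBs were NeutrAvidin-enriched, digested with LysC and trypsin, and run by diaPASEF LC-MS/MS. Values are average log2 fragment/vehicle ratios by unpaired t-test on global-median-normalised Spectronaut quantities of proteins with ≥2 unique peptides.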

USP46 = USP46 (UniProt P62068)
In short: as §1

USP47 = target: T2, USP47 (UniProt Q96K76)
T2 sequence (whole entry): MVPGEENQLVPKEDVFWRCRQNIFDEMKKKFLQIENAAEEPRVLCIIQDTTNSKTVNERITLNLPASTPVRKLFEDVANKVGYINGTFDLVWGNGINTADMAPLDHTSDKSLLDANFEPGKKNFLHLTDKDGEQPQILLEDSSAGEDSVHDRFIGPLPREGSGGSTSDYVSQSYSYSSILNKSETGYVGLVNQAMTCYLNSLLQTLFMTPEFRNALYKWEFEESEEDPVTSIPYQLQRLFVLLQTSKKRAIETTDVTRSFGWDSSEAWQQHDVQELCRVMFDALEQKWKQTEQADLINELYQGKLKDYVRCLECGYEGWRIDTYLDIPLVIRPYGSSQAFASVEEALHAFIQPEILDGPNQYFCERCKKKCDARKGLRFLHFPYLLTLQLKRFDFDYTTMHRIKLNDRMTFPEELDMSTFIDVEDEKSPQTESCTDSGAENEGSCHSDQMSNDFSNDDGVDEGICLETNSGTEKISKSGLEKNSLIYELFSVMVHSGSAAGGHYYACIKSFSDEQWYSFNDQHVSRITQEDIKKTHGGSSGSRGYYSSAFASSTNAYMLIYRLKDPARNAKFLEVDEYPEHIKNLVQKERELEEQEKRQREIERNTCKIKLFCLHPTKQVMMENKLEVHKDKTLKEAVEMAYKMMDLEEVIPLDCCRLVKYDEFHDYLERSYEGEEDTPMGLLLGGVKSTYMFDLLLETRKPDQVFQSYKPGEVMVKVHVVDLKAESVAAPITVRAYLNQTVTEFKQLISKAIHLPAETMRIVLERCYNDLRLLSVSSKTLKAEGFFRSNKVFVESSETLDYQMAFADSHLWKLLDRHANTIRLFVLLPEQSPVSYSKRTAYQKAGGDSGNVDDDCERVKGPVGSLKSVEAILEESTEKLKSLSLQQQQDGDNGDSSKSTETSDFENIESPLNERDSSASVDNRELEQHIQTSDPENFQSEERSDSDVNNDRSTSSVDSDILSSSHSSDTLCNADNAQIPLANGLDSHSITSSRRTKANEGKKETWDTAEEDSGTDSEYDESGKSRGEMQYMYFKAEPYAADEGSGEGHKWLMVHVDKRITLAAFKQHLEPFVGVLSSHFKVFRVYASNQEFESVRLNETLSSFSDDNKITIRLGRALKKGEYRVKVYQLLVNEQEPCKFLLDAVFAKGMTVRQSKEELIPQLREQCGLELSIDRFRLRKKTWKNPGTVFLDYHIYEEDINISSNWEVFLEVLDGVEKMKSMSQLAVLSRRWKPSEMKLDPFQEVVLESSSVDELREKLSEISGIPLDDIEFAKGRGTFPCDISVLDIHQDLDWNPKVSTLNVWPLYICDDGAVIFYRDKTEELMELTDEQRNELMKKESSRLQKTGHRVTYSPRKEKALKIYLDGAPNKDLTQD
In short: as §1

USP48 = target: T3, USP48 (UniProt Q86UV5)
T3 sequence (whole entry): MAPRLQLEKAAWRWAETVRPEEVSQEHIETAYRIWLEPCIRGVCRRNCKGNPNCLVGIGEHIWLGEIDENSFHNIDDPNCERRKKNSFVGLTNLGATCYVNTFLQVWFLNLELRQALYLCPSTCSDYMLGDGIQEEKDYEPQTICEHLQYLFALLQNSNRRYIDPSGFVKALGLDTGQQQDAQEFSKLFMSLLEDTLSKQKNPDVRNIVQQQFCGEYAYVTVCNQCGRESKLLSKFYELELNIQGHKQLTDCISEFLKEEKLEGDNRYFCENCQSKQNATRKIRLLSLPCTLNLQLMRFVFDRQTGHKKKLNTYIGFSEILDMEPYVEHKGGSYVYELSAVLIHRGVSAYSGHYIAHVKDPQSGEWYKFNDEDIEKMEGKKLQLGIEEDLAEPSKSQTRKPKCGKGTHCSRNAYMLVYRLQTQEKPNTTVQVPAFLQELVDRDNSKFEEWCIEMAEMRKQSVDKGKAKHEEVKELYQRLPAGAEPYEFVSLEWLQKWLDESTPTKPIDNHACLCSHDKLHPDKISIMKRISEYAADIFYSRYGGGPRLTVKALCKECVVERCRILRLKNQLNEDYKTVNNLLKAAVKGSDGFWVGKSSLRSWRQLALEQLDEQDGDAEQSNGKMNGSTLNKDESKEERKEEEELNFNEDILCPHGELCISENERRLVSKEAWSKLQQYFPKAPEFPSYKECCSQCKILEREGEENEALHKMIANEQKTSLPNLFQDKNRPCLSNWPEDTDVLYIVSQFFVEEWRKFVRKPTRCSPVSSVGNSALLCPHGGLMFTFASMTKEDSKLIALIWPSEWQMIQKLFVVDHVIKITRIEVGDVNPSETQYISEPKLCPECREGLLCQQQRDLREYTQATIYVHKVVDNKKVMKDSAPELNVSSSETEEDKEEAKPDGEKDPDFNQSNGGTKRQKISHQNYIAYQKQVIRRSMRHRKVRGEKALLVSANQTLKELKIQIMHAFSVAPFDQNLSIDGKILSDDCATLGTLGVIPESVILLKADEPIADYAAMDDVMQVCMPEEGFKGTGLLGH
In short: as §1

USP5 = target: T4, USP5 (UniProt P45974)
T4 sequence (whole entry): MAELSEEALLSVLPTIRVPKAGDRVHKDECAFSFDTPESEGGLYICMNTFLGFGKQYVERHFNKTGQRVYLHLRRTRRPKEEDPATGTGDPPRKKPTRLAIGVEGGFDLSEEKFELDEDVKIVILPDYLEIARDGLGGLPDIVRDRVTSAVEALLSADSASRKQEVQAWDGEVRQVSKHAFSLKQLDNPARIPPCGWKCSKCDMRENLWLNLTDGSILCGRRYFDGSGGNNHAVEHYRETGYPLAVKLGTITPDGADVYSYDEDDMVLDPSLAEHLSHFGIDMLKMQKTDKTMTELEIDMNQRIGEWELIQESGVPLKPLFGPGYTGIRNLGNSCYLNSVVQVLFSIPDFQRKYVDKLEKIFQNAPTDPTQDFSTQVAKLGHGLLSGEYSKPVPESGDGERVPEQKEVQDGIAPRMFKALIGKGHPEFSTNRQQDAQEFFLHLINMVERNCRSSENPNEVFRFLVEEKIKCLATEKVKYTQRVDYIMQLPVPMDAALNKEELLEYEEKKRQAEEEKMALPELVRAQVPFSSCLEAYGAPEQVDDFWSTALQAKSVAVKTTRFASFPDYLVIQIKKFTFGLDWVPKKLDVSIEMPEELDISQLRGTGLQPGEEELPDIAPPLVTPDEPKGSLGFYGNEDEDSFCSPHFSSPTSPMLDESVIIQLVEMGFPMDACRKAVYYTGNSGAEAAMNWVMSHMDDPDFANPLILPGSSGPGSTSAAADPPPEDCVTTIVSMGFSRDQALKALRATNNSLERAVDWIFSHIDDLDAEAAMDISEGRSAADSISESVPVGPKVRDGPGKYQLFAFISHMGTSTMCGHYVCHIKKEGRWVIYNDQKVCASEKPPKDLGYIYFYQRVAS
In short: as §1

USP54 = USP54 (UniProt Q70EL1)
In short: as §1

USP7 = USP7 (UniProt Q93009)
In short: as §1

USP8 = target: T5, USP8 (UniProt P40818)
T5 sequence (whole entry): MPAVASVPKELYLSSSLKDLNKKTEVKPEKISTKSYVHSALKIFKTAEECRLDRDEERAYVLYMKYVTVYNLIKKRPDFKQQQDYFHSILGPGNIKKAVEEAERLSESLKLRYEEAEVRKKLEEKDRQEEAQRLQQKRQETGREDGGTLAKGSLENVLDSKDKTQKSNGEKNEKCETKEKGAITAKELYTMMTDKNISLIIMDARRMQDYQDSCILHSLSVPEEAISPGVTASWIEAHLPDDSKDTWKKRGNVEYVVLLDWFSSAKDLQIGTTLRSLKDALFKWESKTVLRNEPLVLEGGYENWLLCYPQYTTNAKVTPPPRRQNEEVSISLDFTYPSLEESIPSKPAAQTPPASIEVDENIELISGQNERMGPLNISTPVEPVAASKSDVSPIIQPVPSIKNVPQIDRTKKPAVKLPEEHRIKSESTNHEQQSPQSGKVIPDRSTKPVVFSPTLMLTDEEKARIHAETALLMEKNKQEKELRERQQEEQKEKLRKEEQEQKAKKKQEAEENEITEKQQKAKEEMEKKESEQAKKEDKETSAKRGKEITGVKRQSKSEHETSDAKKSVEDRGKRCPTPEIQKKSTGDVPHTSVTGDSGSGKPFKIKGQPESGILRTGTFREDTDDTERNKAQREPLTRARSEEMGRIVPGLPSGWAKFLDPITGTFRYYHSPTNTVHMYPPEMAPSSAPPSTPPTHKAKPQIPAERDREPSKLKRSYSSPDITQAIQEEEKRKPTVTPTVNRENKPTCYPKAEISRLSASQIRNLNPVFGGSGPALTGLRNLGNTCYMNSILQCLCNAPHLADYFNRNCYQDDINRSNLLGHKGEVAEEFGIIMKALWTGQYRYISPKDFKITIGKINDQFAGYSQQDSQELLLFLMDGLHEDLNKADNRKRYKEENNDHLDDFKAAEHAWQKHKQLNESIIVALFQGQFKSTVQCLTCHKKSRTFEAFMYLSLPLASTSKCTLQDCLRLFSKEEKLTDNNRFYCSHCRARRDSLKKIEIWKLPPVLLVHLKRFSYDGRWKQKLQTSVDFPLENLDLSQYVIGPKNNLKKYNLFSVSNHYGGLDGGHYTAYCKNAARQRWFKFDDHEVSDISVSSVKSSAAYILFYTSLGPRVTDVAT
In short: as §1

Measured: log2 ratio of Biotin-Ahx-Ub-VS probe labelling

Sequence of USP46 (P62068 whole entry): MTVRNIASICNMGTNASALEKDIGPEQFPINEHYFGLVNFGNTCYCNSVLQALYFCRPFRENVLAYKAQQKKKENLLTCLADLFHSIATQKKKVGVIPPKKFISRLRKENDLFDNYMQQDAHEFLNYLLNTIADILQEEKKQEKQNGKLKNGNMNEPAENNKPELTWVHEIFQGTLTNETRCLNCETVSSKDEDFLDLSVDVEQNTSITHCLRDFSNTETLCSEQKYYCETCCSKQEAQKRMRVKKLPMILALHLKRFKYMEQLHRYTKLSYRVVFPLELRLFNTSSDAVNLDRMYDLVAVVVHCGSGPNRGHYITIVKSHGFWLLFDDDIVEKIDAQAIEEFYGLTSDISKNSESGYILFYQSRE
Sequence of USP54 (Q70EL1 whole entry): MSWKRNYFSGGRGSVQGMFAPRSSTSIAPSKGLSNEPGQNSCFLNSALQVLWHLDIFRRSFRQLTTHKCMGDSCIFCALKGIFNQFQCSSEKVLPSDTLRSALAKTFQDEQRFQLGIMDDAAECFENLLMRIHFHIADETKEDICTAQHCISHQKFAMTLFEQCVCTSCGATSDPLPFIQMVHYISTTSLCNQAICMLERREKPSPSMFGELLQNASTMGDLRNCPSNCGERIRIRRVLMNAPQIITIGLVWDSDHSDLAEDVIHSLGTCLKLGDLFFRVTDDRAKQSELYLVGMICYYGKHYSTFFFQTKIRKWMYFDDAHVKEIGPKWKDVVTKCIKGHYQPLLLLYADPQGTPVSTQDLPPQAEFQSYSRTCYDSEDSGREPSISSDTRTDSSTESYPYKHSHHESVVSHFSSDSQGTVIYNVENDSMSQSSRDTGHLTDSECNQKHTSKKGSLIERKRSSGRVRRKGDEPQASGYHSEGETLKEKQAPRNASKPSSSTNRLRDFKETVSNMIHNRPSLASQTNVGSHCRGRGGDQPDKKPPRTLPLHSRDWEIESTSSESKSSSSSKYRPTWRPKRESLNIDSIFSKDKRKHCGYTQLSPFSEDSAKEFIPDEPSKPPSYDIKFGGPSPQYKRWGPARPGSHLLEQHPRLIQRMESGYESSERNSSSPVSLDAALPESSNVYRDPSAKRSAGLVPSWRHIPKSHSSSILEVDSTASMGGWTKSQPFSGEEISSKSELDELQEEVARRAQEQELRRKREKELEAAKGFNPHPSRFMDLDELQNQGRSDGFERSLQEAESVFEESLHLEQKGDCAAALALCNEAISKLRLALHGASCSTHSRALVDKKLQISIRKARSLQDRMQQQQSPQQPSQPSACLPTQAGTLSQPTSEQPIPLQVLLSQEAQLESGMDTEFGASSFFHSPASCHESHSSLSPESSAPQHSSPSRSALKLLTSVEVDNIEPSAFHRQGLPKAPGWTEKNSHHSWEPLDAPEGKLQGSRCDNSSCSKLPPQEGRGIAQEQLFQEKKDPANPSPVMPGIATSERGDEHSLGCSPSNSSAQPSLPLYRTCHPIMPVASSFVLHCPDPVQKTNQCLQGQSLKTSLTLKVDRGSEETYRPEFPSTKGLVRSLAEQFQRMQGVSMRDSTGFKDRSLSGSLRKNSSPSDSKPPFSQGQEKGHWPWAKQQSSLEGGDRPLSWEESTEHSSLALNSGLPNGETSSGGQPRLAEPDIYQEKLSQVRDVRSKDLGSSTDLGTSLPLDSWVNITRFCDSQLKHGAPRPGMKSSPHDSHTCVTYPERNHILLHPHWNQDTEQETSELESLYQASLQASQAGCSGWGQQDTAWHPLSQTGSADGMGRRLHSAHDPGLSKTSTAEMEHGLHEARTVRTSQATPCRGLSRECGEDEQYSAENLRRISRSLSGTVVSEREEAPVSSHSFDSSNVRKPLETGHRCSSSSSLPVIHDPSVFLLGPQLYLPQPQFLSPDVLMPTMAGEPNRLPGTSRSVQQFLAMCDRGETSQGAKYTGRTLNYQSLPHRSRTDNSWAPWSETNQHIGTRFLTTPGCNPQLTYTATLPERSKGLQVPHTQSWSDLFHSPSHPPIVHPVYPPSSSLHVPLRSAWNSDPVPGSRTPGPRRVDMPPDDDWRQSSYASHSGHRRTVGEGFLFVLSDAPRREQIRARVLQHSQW
Sequence of USP7 (Q93009 whole entry, looked up): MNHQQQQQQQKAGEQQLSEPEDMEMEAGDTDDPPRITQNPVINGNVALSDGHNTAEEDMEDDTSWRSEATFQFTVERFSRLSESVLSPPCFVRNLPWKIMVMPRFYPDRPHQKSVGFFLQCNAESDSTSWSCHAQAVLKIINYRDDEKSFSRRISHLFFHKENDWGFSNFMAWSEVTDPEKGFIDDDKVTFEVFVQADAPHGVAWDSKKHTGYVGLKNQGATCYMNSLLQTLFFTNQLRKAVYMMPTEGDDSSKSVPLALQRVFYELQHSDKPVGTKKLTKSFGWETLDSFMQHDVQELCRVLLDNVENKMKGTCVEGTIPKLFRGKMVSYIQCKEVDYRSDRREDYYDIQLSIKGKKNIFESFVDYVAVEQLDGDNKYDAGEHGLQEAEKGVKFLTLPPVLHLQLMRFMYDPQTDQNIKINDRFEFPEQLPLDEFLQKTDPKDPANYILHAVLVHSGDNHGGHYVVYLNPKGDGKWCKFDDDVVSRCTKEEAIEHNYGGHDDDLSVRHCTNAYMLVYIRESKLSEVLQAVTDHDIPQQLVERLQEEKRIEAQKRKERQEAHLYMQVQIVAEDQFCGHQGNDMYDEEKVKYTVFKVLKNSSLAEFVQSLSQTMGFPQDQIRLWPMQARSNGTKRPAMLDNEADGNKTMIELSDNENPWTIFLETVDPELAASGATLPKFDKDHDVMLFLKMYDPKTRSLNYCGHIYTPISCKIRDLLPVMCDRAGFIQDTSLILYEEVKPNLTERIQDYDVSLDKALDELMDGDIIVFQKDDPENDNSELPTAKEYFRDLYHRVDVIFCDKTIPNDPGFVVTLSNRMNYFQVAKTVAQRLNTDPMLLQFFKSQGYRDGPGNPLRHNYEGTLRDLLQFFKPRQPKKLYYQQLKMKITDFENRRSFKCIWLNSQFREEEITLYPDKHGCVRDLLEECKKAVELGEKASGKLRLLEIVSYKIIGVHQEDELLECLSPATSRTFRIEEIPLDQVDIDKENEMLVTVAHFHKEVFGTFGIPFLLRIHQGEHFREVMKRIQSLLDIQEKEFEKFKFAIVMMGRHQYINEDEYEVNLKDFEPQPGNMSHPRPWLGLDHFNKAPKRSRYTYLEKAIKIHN

C[C@@H](NC(=O)CCl)c1cccc(C#N)c1
inactive: USP42 0.213 | USP46 0.013 | USP47 -0.609 | USP48 -0.209 | USP5 0.067 | USP54 0.0518 | USP7 -0.0563 | USP8 -0.19
